What all share (test): NCI-60 one-dose screen, 48 h (100 = growth as untreated, 0 = no growth, -100 = all killed)
What all share (conditions): 10 µM unless noted

Assay [1] concerns SR leukemia.
Assay [2] concerns RPMI-8226 leukemia.
In assay [3] the test system is OVCAR-8 ovarian.
Assay [4] has as its system OVCAR-5 ovarian.
The subject of assay [5] is OVCAR-4 ovarian.
The subject of assay [6] is SK-OV-3 ovarian.
In assay [7] the test system is IGROV1 ovarian.
The subject of assay [8] is OVCAR-3 ovarian.
In assay [9] the test system is HS 578T breast.
Assay [10] has as its system NCI/ADR-RES ovarian.

This is an account of results in PubChem BioAssay (NCI).

Where “and” joins values, the source holds several entries; their conditions need not be identical. Equal entries are not always repeated. This is part of a sample that, as a whole, favours compounds with a hit. Of some 83,000 tested, about 20% had one in any assay.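 Plates (96-well) were seeded with cells, treated with compound at one concentration, and incubated for 48 hours before percent growth was determined.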 Calls of active or inactive are those of the source. How the source made its calls: active means growth percent below 10; inactive means the rest.

Consider `O=S(=O)(O)c1ccc(N=Nc2ccc(N=Nc3cccc4ccccc34)c(S(=O)(=O)O)c2)cc1`, for which the growth in assay [1] was 99.4% (inactive); in assay [2], 108% (inactive); in assay [3], 101% (inactive); in [4], 103% (inactive); in [5], 93.2% (inactive); in assay [6] it was 85.4% (inactive). Also, the growth was 96.3% (inactive) in [7], 103% (inactive) in assay [8], 104% (inactive) in [9] and 103% (inactive) in [10].

With `O=C1/C(=C/c2ccc(F)c(F)c2)CN(C(=O)C(Cl)Cl)C/C1=C\c1ccc(F)c(F)c1`, the growth was -21.2% (active) in assay [1]; -31.4% (active) in assay [2]; -95.4% (active) in [3]; -72.6% (active) in assay [4]; -67.1% (active) in [5]; -35% (active) in assay [6]. Further, the growth was -84.5% (active) in assay [7], -97% (active) in assay [8], -38.5% (active) in [9] and -18% (active) in [10].

In the case of `CN(C)c1ccc2nc3ccc(=O)cc-3sc2c1`, the growth is 7.73% (active) and 17.9% (inactive) in [1]; 12.8% (inactive) and 13.8% (inactive) in [2]; 28.1% (inactive) and 6.61% (active) in assay [3]; 86.6% (inactive) and 88.5% (inactive) in assay [4]; 2.9% (active) in assay [5]; 81.7% (inactive) and 93.7% (inactive) in assay [6]. Further, the growth in [7] is 50.2% (inactive) and 57.1% (inactive); in [8], -7.17% (active) and -6.79% (active); in assay [9], 79.4% (inactive) and 79.2% (inactive); in [10] it was 14.7% (inactive) and 46.2% (inactive).

As to `COc1cc(CNC(=O)CCCC/C=C/C(C)C)ccc1O`, the growth was 91.7% (inactive) and 99% (inactive) in [1]; 100% (inactive) and 94.7% (inactive) in [2]; 109% (inactive) in [3]; 92.7% (inactive) in assay [4]; 93.3% (inactive) and 104% (inactive) in [5]; 117% (inactive) and 105% (inactive) in assay [6]. For the same compound, the growth was 96.8% (inactive) and 88.2% (inactive) in [7]; 84.5% (inactive) and 119% (inactive) in assay [8]; 91.5% (inactive) and 111% (inactive) in assay [9]; 113% (inactive) and 97.5% (inactive) in [10].

For `CCOC(=O)c1c(-c2ccc(C)cc2)c(C#N)c(=O)n(-c2cccc(C(F)(F)F)c2)c1N`, the growth is 102% (inactive) in assay [1]; 104% (inactive) in assay [2]; 103% (inactive) in assay [3]; 93% (inactive) in [4]; 106% (inactive) in [5]; 108% (inactive) in [6]. The growth in assay [7] was 107% (inactive); in assay [8], 106% (inactive); in assay [9] it was 105% (inactive); in assay [10], 109% (inactive).

In the case of `COC(=O)c1nc(-c2ccc(C)cc2)oc1S(=O)(=O)c1ccc(Cl)cc1`, the growth was -15.7% (active) in assay [1]; 81.2% (inactive) in assay [2]; 94.2% (inactive) in assay [3]; 96.3% (inactive) in assay [4]; 100% (inactive) in [5]; 97.4% (inactive) in [6]. In addition, the growth in [7] was 89.3% (inactive); in assay [8], 107% (inactive); in [9], 105% (inactive); in assay [10] it was 105% (inactive).

For the compound `CN1CCN(C(=O)OCc2nc3c(N4CCOCC4)nc(Cl)nc3n2C)CC1`, the growth is -28% (active) in [1]; -28.2% (active) in assay [2]; -80.3% (active) in [3]; -73.7% (active) in assay [4]; -39.5% (active) in [5]; 69.9% (inactive) in assay [6]. In addition, the growth in [7] was -95.4% (active); in assay [8] it was -80.4% (active); in assay [9] it was -31.2% (active); in [10] it was -1.09% (active).

As to `O=C(Nc1ccccc1C(=O)N/N=C(\c1ccccc1)c1ccccn1)c1ccccc1`, the growth in assay [1] is 4.3% (active); in assay [2], 20.8% (inactive); in [3], 13.2% (inactive); in assay [4] it was 31.9% (inactive); in assay [5], 12.7% (inactive); in assay [6] it was 10.7% (inactive). For the same compound, the growth in assay [7] was 20.9% (inactive); in [8], 28% (inactive); in assay [9], 65.2% (inactive); in assay [10] it was 9.54% (active).

As to `CCCCC#Cc1c(/C=C(\CCCC)SCC)n(C)c(=O)[nH]c1=O`, the growth in [1] is 93.4% (inactive); in assay [2], 85.5% (inactive); in [3], 76.8% (inactive); in assay [4], 99.3% (inactive); in assay [5] it was 90.7% (inactive); in [6], 106% (inactive). The growth in assay [7] is 73.6% (inactive); in [8], 88.5% (inactive); in [9], 95.9% (inactive); in [10], 95.6% (inactive).

As to `Nc1ccc(/C=N/Nc2ccnc3c(N)cccc23)c2cccnc12`, the growth in assay [1] was -28.2% (active); in assay [2] it was -30.3% (active); in [3], -30% (active); in assay [4], 13.9% (inactive); in assay [5], -51.4% (active); in [6] it was 97.2% (inactive). Further, the growth in assay [7] is 88.4% (inactive); in assay [8], -85.5% (active); in [9], -17% (active); in [10], 9.25% (active).

As for `Cc1ccc(-c2nc(SCC(=O)c3ccc(C#N)cc3)[nH]c(=O)c2C#N)cc1`, the growth in assay [1] was -40.6% (active); in assay [2], 123% (inactive); in assay [3], 96.3% (inactive); in assay [4] it was 94.8% (inactive); in assay [5] it was 94.5% (inactive); in assay [6] it was 82.4% (inactive). Further, the growth in assay [7] was 99.9% (inactive); in assay [8] it was 97.9% (inactive); in assay [9] it was 113% (inactive); in assay [10], 101% (inactive).

On to `CN(Cc1ccccc1)c1nc(Cl)c(C2CC(c3ccc(F)cc3)=NN2C=O)s1` (stereo not given), for which the growth was 92.2% (inactive) in [1]; 82.5% (inactive) in assay [2]; 100% (inactive) in [3]; 99.8% (inactive) in [4]; 90.9% (inactive) in assay [5]; 113% (inactive) in assay [6]. The growth in assay [7] is 89.4% (inactive); in assay [8], 100% (inactive); in assay [9], 97.9% (inactive); in [10], 90.2% (inactive).
